# Test results as given in the supplement of paper PMC9023506.
# Counter-ions that a name gives are not always drawn.
# Key:
# Settings in all cases: 10 µM; exposure time: 3 h pre-incubation + 3 h imaging
# [1] = system: Danio rerio larvae (5 dpf); assay: habituation to 1-s acoustic pulses, difference vs DMSO (percentage points (treated minus DMSO)); higher = more of the behaviour than the DMSO vehicle control
# How it was run: (§1)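 5-dpf wild-type zebrafish larvae in 96-well ProxiPlates were exposed to library drugs at 10 µM (diluted 1000× from DMSO stocks into egg water). There were 48 larvae per drug, exposed 3 h before and 3 h during imaging at 28.5 °C. Images taken every 6 s covered a 3-h program of rest, moving coloured lines and acoustic pulses, and an ImageJ macro scored movement and upper-half location. Each behaviour score is the treated-group mean minus the DMSO vehicle mean, in percentage points.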
# [2] = system: Danio rerio larvae (5 dpf); assay: optomotor response to blue moving lines, difference vs DMSO (percentage points (treated minus DMSO)); higher = more of the behaviour than the DMSO vehicle control
# How it was run: as §1
# [3] = system: Danio rerio larvae (5 dpf); assay: optomotor response to green moving lines, difference vs DMSO (percentage points (treated minus DMSO)); higher = more of the behaviour than the DMSO vehicle control
# How it was run: as §1
# [4] = system: Danio rerio larvae (5 dpf); assay: excitability to 1-s acoustic pulses, difference vs DMSO (percentage points (treated minus DMSO)); higher = more of the behaviour than the DMSO vehicle control
# How it was run: as §1
# [5] = system: Danio rerio larvae (5 dpf); assay: activity during period 15 (no stimuli), difference vs DMSO (percentage points (treated minus DMSO)); higher = more of the behaviour than the DMSO vehicle control
# How it was run: as §1
# [6] = system: Danio rerio larvae (5 dpf); assay: optomotor response to fast red moving lines, difference vs DMSO (percentage points (treated minus DMSO)); higher = more of the behaviour than the DMSO vehicle control
# How it was run: as §1
# [7] = system: Danio rerio larvae (5 dpf); assay: startle response to 20-s acoustic pulses, difference vs DMSO (percentage points (treated minus DMSO)); higher = more of the behaviour than the DMSO vehicle control
# How it was run: as §1
compound,measurement,setting,value
COc1ccccc1OCC(O)CN1CCN(CC(=O)Nc2c(C)cccc2C)CC1 (stereo unspecified) [Ranolazine dihydrochloride],habituation to 1-s acoustic pulses,[1],-4.45
same,optomotor response to blue moving lines,[2],13.8
same,optomotor response to green moving lines,[3],-0.274
Nc1ncn([C@H]2C[C@H](O)[C@@H](CO)O2)c(=O)n1 [Decitabine],excitability to 1-s acoustic pulses,[4],6.23
same,activity during period 15,[5],1.76
same,optomotor response to green moving lines,[3],0.0025
C[C@]12CC[C@@H]3c4ccc(O)cc4C[C@@H](CCCCCCCCC[S+]([O-])CCCC(F)(F)C(F)(F)F)[C@H]3[C@@H]1CC[C@@H]2O (stereo partly specified),habituation to 1-s acoustic pulses,[1],-2.82
same,optomotor response to blue moving lines,[2],6.07
same,optomotor response,[6],3.52
N[C@@H]1[C@H]2CN(c3nc4c(cc3F)c(=O)c(C(=O)O)cn4-c3ccc(F)cc3F)C[C@@H]12 [Trovafloxacin mesylate],habituation to 1-s acoustic pulses,[1],-3.6
same,excitability to 1-s acoustic pulses,[4],11.3
same,activity during period 15,[5],2.91
same,optomotor response to blue moving lines,[2],14.1
C[C@@H](O[C@H]1OCCN(Cc2n[nH]c(=O)[nH]2)[C@H]1c1ccc(F)cc1)c1cc(C(F)(F)F)cc(C(F)(F)F)c1 [Aprepitant],habituation to 1-s acoustic pulses,[1],0.23
same,activity during period 15,[5],-7.86
same,optomotor response to blue moving lines,[2],4.96
CN1CCC[C@@H]1CCO[C@](C)(c1ccccc1)c1ccc(Cl)cc1 [Clemastine fumarate],habituation to 1-s acoustic pulses,[1],-5.08
same,optomotor response to blue moving lines,[2],22.4
same,optomotor response,[6],13.4
CC[C@H](C)C(=O)O[C@H]1C[C@@H](C)C=C2C=C[C@H](C)[C@H](CC[C@@H]3C[C@@H](O)CC(=O)O3)[C@H]21 [Lovastatin],habituation to 1-s acoustic pulses,[1],-1.04
same,excitability to 1-s acoustic pulses,[4],12.6
same,activity during period 15,[5],-4.33
same,optomotor response to blue moving lines,[2],8.37
same,optomotor response,[6],-4.95
CN1CC2c3ccccc3Oc3ccc(Cl)cc3C2C1 (stereo unspecified) [Asenapine maleate],activity during period 15,[5],40.8
same,optomotor response to blue moving lines,[2],-10
same,optomotor response,[6],-11.9
O=C1CCc2cc(OCCCCc3nnnn3C3CCCCC3)ccc2N1 [Cilostazol],habituation to 1-s acoustic pulses,[1],-0.365
same,excitability to 1-s acoustic pulses,[4],6.57
same,optomotor response to blue moving lines,[2],6.53
same,startle response to 20-s acoustic pulses,[7],2.19
